We go through 4 molecules from PubChem BioAssay (EPA / NIEHS).

Calls of active or inactive are those of the source. Rule for the calls: active = hit-call score of the fitted dose curve at least 0.9, where 1 is the maximum; inactive = score below 0.9.

Assay [1] has as its target CCAAT/enhancer-binding protein beta (Homo sapiens) (UniProt P17676). Kind of assay: ATG_C_EBP_CIS: Attagene CIS-FACTORIAL HepG2 Assay for human CCAAT/Enhancer Binding Protein (C/EBP) beta (AID 2282927). As to conditions: HepG2 Attagene cis-factorial transcription factor reporter; actives raise or lower the signal. In outline:
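Transiently transfected HepG2 (MRTU library, endogenous TF-driven promoters); 24 h dosing; total RNA → oligo(dT) RT → PCR → 6-FAM primer extension → HpaI digest → CE; fit bidirectionally vs DMSO.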

Assay [2] is described as follows: ATG_CMV_CIS: Attagene CIS-FACTORIAL HepG2 Assay for human CMV (Internal Marker) (AID 2282928).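 Note: endpoint acts as a background internal control marker rather than a target.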 As to conditions: HepG2 CMV promoter reporter, transcription factor profiling; actives raise or lower the signal. A digest of the protocol: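 Fluorescence intensity of RT-PCR-derived reporter fragments, resolved by capillary electrophoresis, gives the signal. HepG2 liver cells bearing transfected cis-element reporters were treated 24 h; activity in either direction was fit relative to DMSO-treated controls.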

Assay [3] is described as follows: ATG_DR4_LXR_CIS: Attagene CIS-FACTORIAL HepG2 Assay for human Liver X Receptor (LXR), DR4 submotif (AID 2282929). The following applies: HepG2 Attagene DR4 cis-reporter, mRNA transcription; actives raise or lower the signal. A digest of the protocol:
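HepG2, transient MRTU transfection, cis-element (DR4) promoter; 24 h compound exposure; total RNA → oligo(dT) RT → PCR → 6-FAM primer extension → HpaI cut → CE. Gain/loss vs DMSO, bidirectional fit.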

In assay [4] the target is Aryl hydrocarbon receptor (Homo sapiens) (UniProt P35869). The assay is described as follows: ATG_Ahr_CIS: Attagene CIS-FACTORIAL HepG2 Assay for human Aryl Hydrocarbon Receptor (Ahr) (AID 2282930). As to conditions: HepG2 AhR cis-factorial reporter transcription; actives raise or lower the signal. In outline:
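Read-out: reporter mRNA quantified by RT-PCR with fluorescent primer extension and capillary electrophoresis. Human HepG2 liver cells carried transfected cis-promoter reporter units and were exposed to chemical for 24 h; gain or loss fitted relative to DMSO.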

Assay [5] is described as follows: ATG_AP_1_CIS: Attagene CIS-FACTORIAL HepG2 Assay for human Activator Protein 1 (AP-1) (AID 2282931). As to conditions: HepG2 Attagene cis-factorial AP-1 reporter mRNA; actives raise or lower the signal. In outline: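 Transient MRTU transfection of HepG2 → 24 h chemical treatment → RNA isolation, RT-PCR, 6-FAM labelling, HpaI digest → capillary electrophoresis. Fit: bidirectional, DMSO negative control.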

The nature of assay [6]: ATG_BRE_CIS: Attagene CIS-FACTORIAL HepG2 Assay for human Bone Morphogenetic Protein (BMP) Response Element (BRE) (AID 2282933). As to conditions: HepG2 BMP response element reporter, Attagene transcription factor profiling; actives raise or lower the signal. A digest of the protocol: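 Endogenous transcription factor activity read in transiently transfected HepG2 cells after 24 h chemical exposure. Bidirectional curve fitting against DMSO; readout is reporter transcript level by RT-PCR with capillary electrophoresis of labelled products.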

The target of assay [7] is Retinoic acid receptor alpha (Homo sapiens) (UniProt P10276). The assay is described as follows: ATG_DR5_RAR_CIS: Attagene CIS-FACTORIAL HepG2 Assay for human Retinoic Acid Receptor Alpha (RARE), DR5 submotif (AID 2282934). As to conditions: HepG2 Attagene cis-factorial RARE DR5 reporter, mRNA; actives raise or lower the signal. In outline: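 Read-out: DR5-driven reporter transcript measured by RT-PCR, 6-FAM primer extension, HpaI digest and capillary electrophoresis. Human HepG2 liver cells carry transiently transfected cis-element reporter constructs; dosing lasts 24 h. Gain or loss of signal fitted against DMSO baseline.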
Sequence of Retinoic acid receptor alpha (Homo sapiens) (P10276 whole entry, looked up): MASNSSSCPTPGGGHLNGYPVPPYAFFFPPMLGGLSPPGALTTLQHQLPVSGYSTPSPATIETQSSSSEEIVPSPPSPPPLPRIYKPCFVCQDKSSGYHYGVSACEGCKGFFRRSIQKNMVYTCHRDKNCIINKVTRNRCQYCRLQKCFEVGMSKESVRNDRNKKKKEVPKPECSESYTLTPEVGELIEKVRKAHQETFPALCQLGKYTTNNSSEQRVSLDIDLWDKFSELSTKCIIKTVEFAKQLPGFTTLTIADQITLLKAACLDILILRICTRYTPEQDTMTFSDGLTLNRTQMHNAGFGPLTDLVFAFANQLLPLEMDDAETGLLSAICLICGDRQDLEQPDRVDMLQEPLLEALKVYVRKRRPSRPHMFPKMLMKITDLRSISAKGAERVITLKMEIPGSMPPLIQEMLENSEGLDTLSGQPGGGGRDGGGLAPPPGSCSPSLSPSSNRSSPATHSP

In assay [8] the target is Transcription factor E2F1 (Homo sapiens) (UniProt Q01094). Kind of assay: ATG_E2F_CIS: Attagene CIS-FACTORIAL HepG2 Assay for human E2F Transcription Factor 1 (AID 2282935). As to conditions: HepG2 Attagene cis-reporter, E2F reporter RNA transcripts; actives raise or lower the signal. A digest of the protocol: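 Transient MRTU transfection of HepG2; 24 h compound exposure; RNA → oligo(dT) RT → PCR → FAM label → HpaI cut → CE fluorescence. Gain/loss of signal fit against DMSO.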
Sequence of Transcription factor E2F1 (Homo sapiens) (Q01094 whole entry, looked up): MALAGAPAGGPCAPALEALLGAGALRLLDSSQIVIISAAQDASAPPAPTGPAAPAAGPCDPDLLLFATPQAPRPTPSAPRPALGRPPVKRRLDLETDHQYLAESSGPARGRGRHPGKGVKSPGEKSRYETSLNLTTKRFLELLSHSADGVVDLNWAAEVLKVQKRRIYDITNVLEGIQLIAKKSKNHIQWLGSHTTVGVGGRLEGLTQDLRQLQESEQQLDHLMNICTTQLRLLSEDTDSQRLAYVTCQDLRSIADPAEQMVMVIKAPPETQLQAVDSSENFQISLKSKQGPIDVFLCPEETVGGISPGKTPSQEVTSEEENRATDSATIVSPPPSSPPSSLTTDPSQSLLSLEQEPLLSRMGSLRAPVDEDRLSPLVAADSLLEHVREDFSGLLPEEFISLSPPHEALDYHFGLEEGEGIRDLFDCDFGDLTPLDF

A short description of assay [9]: ATG_E_Box_CIS: Attagene CIS-FACTORIAL HepG2 Assay for human Enhancer Box (E-box) (AID 2282936). The following applies: HepG2 E-box cis-reporter transcription, actives raise or lower the signal. A digest of the protocol:
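Transiently transfected HepG2, endogenous TF-driven reporters, 24 h dosing. Readout: RT-PCR plus capillary electrophoresis of fluorescent reporter fragments. Gain or loss of signal fitted bidirectionally against DMSO baseline.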

Assay [10] can be described thus: ATG_M_61_CIS: Attagene CIS-FACTORIAL HepG2 Assay for M61 Transcription Factor (Internal Marker) (AID 2282937). As to conditions: HepG2 Attagene CIS-FACTORIAL M61 internal marker reporter; actives raise or lower the signal. A digest of the protocol: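 Human liver HepG2, transient MRTU transfection (cis promoter elements), 24 h compound. Total RNA → oligo(dT) RT → PCR → FAM label → HpaI → CE. Internal background marker; bidirectional fitting, DMSO = baseline.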

A short description of assay [11]: ATG_EGR_CIS: Attagene CIS-FACTORIAL HepG2 Assay for human Early Growth Response 1 (EGR1) (AID 2282938). As to conditions: HepG2 Attagene CIS-FACTORIAL EGR reporter mRNA; actives raise or lower the signal. A digest of the protocol:
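Transient transfection of human HepG2 with multiple cis-regulated reporter units, chemical exposure 24 h, total RNA isolated. Reverse transcription, PCR, fluorescent labelling and capillary electrophoresis quantify reporter transcripts; activity fitted bidirectionally against DMSO.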

The nature of assay [12]: ATG_M_19_CIS: Attagene CIS-FACTORIAL HepG2 Assay for M19 Transcription Factor (Internal Marker) (AID 2282939). The following applies: HepG2 Attagene CIS-FACTORIAL M19 internal marker reporter; actives raise or lower the signal. In outline: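 Internal marker readout, fitted in both directions against DMSO, from HepG2 cells carrying transfected cis-element reporter constructs; RT-PCR and capillary electrophoresis of reporter mRNA after 24 h exposure.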

Assay [13] is described as follows: ATG_ERE_CIS: Attagene CIS-FACTORIAL HepG2 Assay for Estrogen Response Element (ERE) (AID 2282940). The following applies: HepG2 ERE cis-reporter, Attagene RNA transcript; actives raise or lower the signal. In outline: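 After 24 h compound treatment, RNA from transfected HepG2 cells was reverse-transcribed, reporter cDNA PCR-amplified, FAM-labelled, HpaI-cut and resolved by capillary electrophoresis. ERE-driven cis reporter transcripts reflect endogenous factors; gain or loss scored against DMSO.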

A short description of assay [14]: ATG_Ets_CIS: Attagene CIS-FACTORIAL HepG2 Assay for human Erythroblast Transformation Specific (ETS) (AID 2282941). The following applies: HepG2 ETS cis-reporter transcription, actives raise or lower the signal. A digest of the protocol:
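Multiplexed reporter transcript profiling: HepG2, 24 h treatment, total RNA to cDNA, PCR, 6-FAM labelling, HpaI cut, capillary electrophoresis. Gain- or loss-of-signal fitted against DMSO.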

The target in assay [15] is Hepatocyte nuclear factor 3-beta (Homo sapiens) (UniProt Q9Y261). Kind of assay: ATG_FoxA2_CIS: Attagene CIS-FACTORIAL HepG2 Assay for human Forkhead box A2 (FOXA2) (AID 2282942). The following applies: HepG2 cis-reporter transcription factor activity, 24 h; actives raise or lower the signal. In outline: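 Transient MRTU transfection of HepG2 liver cells; 24 h treatment; total RNA → oligo(dT) RT → PCR → FAM primer extension → HpaI cut → CE. Bidirectional fit vs DMSO.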
Sequence of Hepatocyte nuclear factor 3-beta (Homo sapiens) (Q9Y261 whole entry, looked up): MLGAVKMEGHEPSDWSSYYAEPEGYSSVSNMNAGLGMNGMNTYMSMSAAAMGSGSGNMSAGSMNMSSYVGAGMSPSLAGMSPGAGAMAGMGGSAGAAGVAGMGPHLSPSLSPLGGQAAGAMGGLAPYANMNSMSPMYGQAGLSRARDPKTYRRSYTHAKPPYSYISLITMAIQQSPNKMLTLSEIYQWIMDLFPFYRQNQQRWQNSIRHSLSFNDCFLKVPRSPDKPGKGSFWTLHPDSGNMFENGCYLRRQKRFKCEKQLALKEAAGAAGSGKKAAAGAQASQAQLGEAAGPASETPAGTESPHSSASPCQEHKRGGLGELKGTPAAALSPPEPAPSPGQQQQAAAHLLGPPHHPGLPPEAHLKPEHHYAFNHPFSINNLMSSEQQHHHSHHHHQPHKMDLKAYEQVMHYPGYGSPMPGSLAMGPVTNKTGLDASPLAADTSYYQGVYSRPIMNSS

Assay [16] in a line: ATG_FoxO_CIS: Attagene CIS-FACTORIAL HepG2 Assay for human Forkhead box O (FoxO) (AID 2282943). As to conditions: HepG2 Attagene cis-reporter, FoxO element, mRNA; actives raise or lower the signal. In outline:
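Read-out: fluorescence of 6-FAM-labelled reporter cDNA fragments resolved by capillary electrophoresis. Transiently transfected HepG2 cells were dosed for 24 h; activity fitted in both directions relative to DMSO controls.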

Assay [17] can be described thus: ATG_GATA_CIS: Attagene CIS-FACTORIAL HepG2 Assay for human GATA Binding Protein (AID 2282944). As to conditions: HepG2 GATA cis-element reporter, Attagene multiplex mRNA; actives raise or lower the signal. In outline: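 Reporter transcripts from a GATA cis-regulated unit, among multiplexed reporters in transfected HepG2 cells, were measured by RT-PCR with capillary electrophoresis after 24 h dosing. Induction or loss scored relative to DMSO.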

Assay [18] can be described thus: ATG_GLI_CIS: Attagene CIS-FACTORIAL HepG2 Assay for human Zinc Finger Protein GLI1 (AID 2282945). The following applies: HepG2, Attagene cis-factorial reporter mRNA, GLI element; actives raise or lower the signal. A digest of the protocol: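 Transiently transfected HepG2 cells report endogenous transcription factor activity via cis-element-driven reporter units. After 24 h compound exposure, reporter mRNA was measured by RT-PCR with capillary electrophoresis; bidirectional fitting against DMSO baseline.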

Assay [19] concerns the target Bile acid receptor (Homo sapiens) (UniProt Q96RI1). Kind of assay: ATG_IR1_CIS: Attagene CIS-FACTORIAL HepG2 Assay for human Nuclear Receptor Subfamily 1 Group H Member 4 (NR1H4), IR1 submotif (AID 2282946). The following applies: IR1 reporter transcription, actives raise or lower the signal. In outline:
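Fluorescence of capillary-separated, HpaI-digested RT-PCR reporter products gave IR1-element mRNA induction in HepG2 cells 24 h after dosing. Endogenous transcription factors drove the cis-regulated reporters; activity was fitted bidirectionally against DMSO.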

Assay [20] in a line: ATG_AP_2_CIS: Attagene CIS-FACTORIAL HepG2 Assay for human Activator Protein 2 (AP-2) (AID 2282932). As to conditions: HepG2 AP-2 cis-reporter, Attagene transcription factor profiling; actives raise or lower the signal. In outline:
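Read-out: fluorescent reporter mRNA via RT-PCR and capillary electrophoresis, 24 h post-dose in transiently transfected HepG2. Endogenous factors drive cis-promoter reporters; gain or loss of signal fitted bidirectionally against DMSO.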

Sequence of Bile acid receptor (Homo sapiens) (Q96RI1 whole entry, looked up): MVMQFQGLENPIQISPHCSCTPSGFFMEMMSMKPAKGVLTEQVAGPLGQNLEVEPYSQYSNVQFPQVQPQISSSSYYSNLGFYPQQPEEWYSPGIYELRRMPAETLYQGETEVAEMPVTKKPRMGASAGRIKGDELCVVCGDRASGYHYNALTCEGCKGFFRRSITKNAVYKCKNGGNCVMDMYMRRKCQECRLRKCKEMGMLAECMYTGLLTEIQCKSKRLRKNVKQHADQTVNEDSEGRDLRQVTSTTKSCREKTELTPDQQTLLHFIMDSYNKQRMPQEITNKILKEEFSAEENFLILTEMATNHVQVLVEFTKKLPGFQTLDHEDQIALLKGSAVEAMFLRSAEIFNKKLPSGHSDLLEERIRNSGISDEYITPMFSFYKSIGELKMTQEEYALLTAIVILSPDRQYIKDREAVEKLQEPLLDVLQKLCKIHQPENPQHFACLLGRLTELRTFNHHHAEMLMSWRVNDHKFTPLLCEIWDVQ
Sequence of CCAAT/enhancer-binding protein beta (Homo sapiens) (P17676 whole entry, looked up): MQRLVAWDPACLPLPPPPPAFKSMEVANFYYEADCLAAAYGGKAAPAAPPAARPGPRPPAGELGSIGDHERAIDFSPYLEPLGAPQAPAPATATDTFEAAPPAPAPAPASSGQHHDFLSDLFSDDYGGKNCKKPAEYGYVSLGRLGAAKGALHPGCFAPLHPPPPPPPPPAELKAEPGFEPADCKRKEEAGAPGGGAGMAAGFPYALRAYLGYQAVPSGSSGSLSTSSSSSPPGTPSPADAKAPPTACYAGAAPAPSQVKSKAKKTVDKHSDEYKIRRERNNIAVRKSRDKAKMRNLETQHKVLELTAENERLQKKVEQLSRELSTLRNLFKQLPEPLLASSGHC
Sequence of Aryl hydrocarbon receptor (Homo sapiens) (P35869 whole entry, looked up): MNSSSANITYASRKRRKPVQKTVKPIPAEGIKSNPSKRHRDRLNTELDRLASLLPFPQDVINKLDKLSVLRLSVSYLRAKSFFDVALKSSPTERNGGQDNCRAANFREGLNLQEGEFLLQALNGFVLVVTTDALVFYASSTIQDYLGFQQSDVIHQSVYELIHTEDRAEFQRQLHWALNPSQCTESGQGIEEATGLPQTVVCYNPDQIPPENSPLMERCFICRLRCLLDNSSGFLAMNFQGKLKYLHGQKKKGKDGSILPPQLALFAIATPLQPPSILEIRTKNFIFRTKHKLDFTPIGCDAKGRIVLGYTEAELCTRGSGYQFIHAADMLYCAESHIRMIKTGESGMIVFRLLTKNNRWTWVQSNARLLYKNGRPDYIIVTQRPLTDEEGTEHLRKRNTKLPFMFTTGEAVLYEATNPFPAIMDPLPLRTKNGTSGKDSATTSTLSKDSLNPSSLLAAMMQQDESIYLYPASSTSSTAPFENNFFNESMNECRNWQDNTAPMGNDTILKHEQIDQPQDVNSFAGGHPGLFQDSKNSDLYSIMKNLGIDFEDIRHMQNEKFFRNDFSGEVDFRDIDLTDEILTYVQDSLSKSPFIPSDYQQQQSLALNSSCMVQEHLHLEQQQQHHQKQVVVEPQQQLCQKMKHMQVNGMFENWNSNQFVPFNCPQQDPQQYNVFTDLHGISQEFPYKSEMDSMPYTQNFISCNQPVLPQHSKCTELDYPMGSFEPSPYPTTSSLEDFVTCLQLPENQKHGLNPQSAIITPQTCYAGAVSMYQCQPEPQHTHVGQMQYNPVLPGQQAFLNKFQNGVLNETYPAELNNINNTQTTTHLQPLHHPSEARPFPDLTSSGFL

Turning to `C[C@]12CC[C@@H]3c4ccc(O)cc4C[C@@H](CCCCCCCCCS(=O)CCCC(F)(F)C(F)(F)F)[C@H]3[C@@H]1CC[C@@H]2O` (some centres undefined), the outcome in assay [1], in assay [2], in assay [3], in assay [4], in assay [5] and in assay [6] was inactive. For the same molecule, the outcome in [7], in assay [8], in [9], in assay [10], in assay [11] and in assay [12] was inactive. The result in assay [13], in assay [14], in assay [15], in [16], in assay [17] and in [18] was inactive. Further, in [19], the outcome was inactive.

For `CCCCCOC(=O)COc1cc(N2C(=O)C3=C(CCCC3)C2=O)c(F)cc1Cl`, the outcome in assay [1], in assay [2], in [4], in assay [5], in assay [20] and in [6] was inactive. The molecule was called inactive in assay [7], in assay [8], in assay [10], in assay [11], in assay [12] and in assay [13]. Moreover, the call in assay [14], in assay [15], in assay [16], in [17] and in assay [18] was inactive. Moreover, the AC50 in assay [3] is 32.6 µM (active); in assay [9], 50 µM (active).

Regarding `COC(=O)c1cccc(C)c1S(=O)(=O)NC(=O)Nc1nc(OCC(F)(F)F)nc(N(C)C)n1`, the outcome in assay [1], in [2], in assay [3], in assay [4], in [5] and in assay [6] was inactive. Besides, the molecule was called inactive in assay [7], in assay [8], in assay [9], in [10], in assay [11] and in assay [12]. Also, the result in assay [13], in assay [14], in assay [15], in [16], in [17] and in assay [18] was inactive. Moreover, the molecule was called inactive in assay [19].

Turning to `O=C(O)c1ccccc1`, the result in [1], in assay [2], in assay [3], in assay [4], in assay [5] and in assay [6] was inactive. Further, the result in assay [8], in [9], in [10], in [11], in assay [12] and in assay [13] was inactive. Moreover, the call in assay [14], in [15], in [16], in assay [17] and in assay [18] was inactive.
